Only some compounds are listed: those with a hit (about 2.9% of all), similar ones and a draw of the others.
Mtb BioA inh: BioA (M. tuberculosis) enzyme inhibition. inhibition, % at 9.99 µM. purified M. tuberculosis BioA enzyme, plate reader. 0.096% of 360,000 active; in the data active = inhibition above about 40%
FBA Mtb inh: inhibitors of M. tuberculosis fructose-bisphosphate aldolase; purified M. tuberculosis FBA, fluorescence read-out; inhibition, % at 1 µM; 2.3% of 360,000 active; AID 588726;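 also: 0% = vehicle and 100% = reference inhibitor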
Target sequence (P9WQA3 whole entry, looked up): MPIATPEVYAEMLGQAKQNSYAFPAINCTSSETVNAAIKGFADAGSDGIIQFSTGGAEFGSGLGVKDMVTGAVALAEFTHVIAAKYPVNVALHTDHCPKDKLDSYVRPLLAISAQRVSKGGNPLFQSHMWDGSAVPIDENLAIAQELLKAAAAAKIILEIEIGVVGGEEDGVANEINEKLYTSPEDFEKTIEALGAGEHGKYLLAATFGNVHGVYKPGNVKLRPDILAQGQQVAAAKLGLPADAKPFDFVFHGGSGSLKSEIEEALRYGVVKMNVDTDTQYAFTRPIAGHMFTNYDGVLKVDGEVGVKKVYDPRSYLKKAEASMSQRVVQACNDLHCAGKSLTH
GDH-TPI counter-1: GDH-TPI coupled enzyme inhibition counter-screen | 1.2% of 360,000 active | AID 588335 | inhibition, % at 4.8 µM | GDH-TPI coupled enzyme counterscreen, NADH absorbance; in the data active = inhibition above about 30%;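 also: 0% = DMSO wells and 100% = wells lacking the enzyme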
Mtb hypoxia rep: reduces hypoxia-regulated biosensor signal in M. tuberculosis; M. tuberculosis hypoxia-regulated fluorescent reporter, fluorescence; fluorescence inhibition, % (test concentration not listed); 0.1% of 300,000 active; AID 1159583; in the data active = fluorescence inhibition mostly above about 23%, no sharp cut-off; inactive = mostly below about 17%
FadD28 binding: blocks FadD28 binding to the bisubstrate probe | fluorescence polarization | inhibition, % at 12.5 µM | 0.22% of 360,000 active | AID 588549; in the data active = inhibition above about 8.5%, passing the limit was not always enough
Mtb FBA inh conf: confirmation of M. tuberculosis fructose-bisphosphate aldolase inhibitors; 78% of 5,600 active; purified M. tuberculosis FBA, fluorescence read-out; shares compounds with FBA Mtb inh; inhibition, % at 1 µM;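 also: 0% = vehicle wells and 100% = reference inhibitor wells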
GDH-TPI counter-2: counter-screen for M. tuberculosis FBA inhibitors: GDH-TPI coupled enzyme inhibition; shares compounds with FBA Mtb inh; GDH-TPI coupled enzyme counterscreen, fluorescence; inhibition, % at 1 µM; 81% of 5,600 active; AID 652141; in the data active = inhibition above about 10%
GDH-TPI DR: counter-screen for M. tuberculosis FBA inhibitors: GDH-TPI dose response; GDH-TPI coupled enzyme assay, fluorescence, artifact counterscreen; 79% of 170 active; shares compounds with FBA Mtb inh; IC50, µM; call rule not given here
Active calls of the source: *; nt = not tested or not shown; + = active, no number. Rule as the data show it, unless noted: active = inhibition above about 27%; inactive = the rest.

SMILES	Mtb BioA inh	FBA Mtb inh	GDH-TPI counter-1	Mtb hypoxia rep	FadD28 binding	Mtb FBA inh conf	GDH-TPI counter-2	others
C[C@@H]1CN([C@H](C)CO)C(=O)c2cccc(NC(=O)C3CCCCC3)c2O[C@@H]1CN(C)Cc1ccc(C(F)(F)F)cc1	2	nt	nt	nt	nt	nt	nt
CCOC(=O)Cn1c(C(F)(F)F)nc2nc(Cl)c(Cl)nc21	nt	55*	11	nt	-4	102*	62*
CCN=c1scc(-c2cccs2)n1N=Cc1cc(OC)ccc1O	nt	nt	nt	-1	nt	nt	nt
CC1CCc2c(sc(Nc3nc4c(F)cccc4s3)c2C(N)=O)C1 (stereo not given)	nt	28*	15	8	0	113*	99*
CCOC(=O)C(C)=NNC(=O)c1ccc([N+](=O)[O-])cc1	nt	nt	nt	-4	nt	nt	nt
c1ccc2c(-c3cnc4cccnn34)cncc2c1	0	40*	16	nt	-1	188*	106*
CN1C(=O)c2cc(NC(=O)c3cccs3)ccc2OC[C@H]2O[C@@H](CC(=O)N3CCCCC3)CC[C@@H]21	1	nt	nt	nt	nt	nt	nt
CC(=O)NCCNC(=O)C1Cc2c(-c3ccc4c(c3)OCO4)ccnc2O1 (stereo not given)	2	65*	-9	nt	-2	19	-3	GDH-TPI DR=2.9*
CC(C)=CCOc1ccc2c(C)c(CC(=O)N3C[C@H]4C[C@@H](C3)c3cccc(=O)n3C4)c(=O)oc2c1C	2	107*	19	nt	-1	183*	129*
O=C(N[C@H]1CC[C@H](CCNS(=O)(=O)c2ccccc2)O[C@H]1CO)c1cccc(F)c1	-2	nt	nt	nt	nt	nt	nt
O=C1CC(C(=O)Nc2ccccc2)S/C(=N\N=C\c2ccco2)N1 (stereo not given)	-1	-4	29	nt	0	nt	nt
COc1ccc(C=NNc2nc(=O)[nH]nc2C)cc1OC	nt	nt	nt	18	nt	nt	nt
CO[C@H]1CN(C)C(=O)c2cc(NS(C)(=O)=O)ccc2OC[C@@H](C)N(C(=O)NC(C)C)C[C@H]1C	-1	nt	nt	nt	nt	nt	nt
CCOC(=O)c1cc2c(=O)n3ccccc3nc2n(CC2CCCO2)c1=NC(C)=O (stereo not given)	3	nt	18	5	-1	nt	nt
O=c1oc2ccccc2c(Nc2ccccc2)c1[N+](=O)[O-]	6	-1	7	4	-3	nt	nt
O=C(Nc1cccc2ccccc12)N1CCc2ccccc2C1	0	43*	7	nt	-2	14	-3	GDH-TPI DR=>10
CCCSc1nnc(NC(=O)CSc2sc3c(O)cc(=O)[nH]c3c2C#N)s1	-1	93*	-3	2	16*	12	-1	GDH-TPI DR=>10
COC(=O)COc1ccc2cc(-c3ccc(OC)cc3)c(=O)oc2c1	1	44*	17	14	-2	188*	171*
CCN(CC)CCNC(=O)c1cc2c(-c3cccc(OC)c3)nn(C)c2s1	nt	60*	23	9	-10	173*	129*
Cc1nc(-c2cccc(S(=O)(=O)N3CCC(C)CC3)c2)cs1	1	41*	0	1	-3	+	+
Clc1ccc(N2N=C(c3cccs3)CC2c2ccco2)cc1 (stereo not given)	nt	81*	3	nt	-2	82*	55*
CSc1ccc(/C=C/C(=O)OCC(=O)N2CCCCCC2)cc1	-3	81*	43*	6	-1	+	+
O=C(Nc1cccc(Cl)c1)C1=CC=CN2CCS(=O)(=O)N=C12	-1	0	30	6	-2	nt	nt
CC1CCC(N2CCN(S(C)(=O)=O)CC2)CC1 (stereo not given)	-1	56*	6	12	0	110*	102*
CCS(=O)(=O)N1N=C(c2ccc(NS(C)(=O)=O)cc2)CC1c1ccccc1 (stereo not given)	1	109*	19	-2	-2	12	1	GDH-TPI DR=0.98*
SMILES	Mtb BioA inh	FBA Mtb inh	GDH-TPI counter-1	Mtb hypoxia rep	FadD28 binding	Mtb FBA inh conf	GDH-TPI counter-2	others
Cc1c(-c2ccccc2)nc2ccccc2c1C(=O)Oc1ccc([N+](=O)[O-])cc1	1	0	13	nt	-3	nt	nt
Cc1cc(C)n2cc(CSc3nncn3C)nc2n1	nt	49*	6	2	1	2	-4
CN1CCN(C(=O)Nc2cccc3ccccc23)CC1	-1	40*	-6	2	-1	10	-6
Cc1ccc(-n2nc(C)c3c(C)c(CCC(=O)O)c(C)nc32)cc1	2	68*	2	15	-3	184*	117*
C[C@@H]1CCCCO[C@@H](CN(C)Cc2ccc3c(c2)OCO3)[C@H](C)CN([C@H](C)CO)C(=O)c2cc(NC(=O)Nc3ccccc3)ccc2O1	-1	nt	nt	nt	nt	nt	nt
COc1cccc(N2C(=O)NC(=O)/C(=C/c3ccc4c(c3)Cc3ccccc3-4)C2=O)c1	-2	6	0	6	-3	nt	nt
COc1ccc(NC(=O)N(C)C[C@@H]2OCCCC[C@@H](C)Oc3ccc(NC(=O)Nc4ccc(F)cc4)cc3C(=O)N([C@@H](C)CO)C[C@H]2C)cc1	-1	nt	nt	nt	nt	nt	nt
CC1CCC2(CC1)NC(=O)N(CC(=O)Nc1ccccc1-c1ccccc1)C2=O (stereo not given)	0	55*	1	7	-2	10	-4
Cc1ccc(-c2nc3ncccc3o2)cc1NC(=O)c1ccco1	-2	-2	3	nt	-5	nt	nt
Cc1cccn2c(=O)c3cc(C(=O)NCc4ccco4)c(=N)n(CCc4ccccc4)c3nc12	nt	53*	4	4	-3	90*	81*
N#Cc1cc(-c2ccccc2)cn(Cc2c(Cl)cccc2Cl)c1=O	-2	4	2	8	-3	nt	nt
CC1=CC2=NC(=O)CC(C)(C(=O)N(CC(=O)NC3CCCC3)Cc3ccc(Cl)cc3)N2C=C1 (stereo not given)	-3	58*	-4	7	-2	115*	122*
CCc1cc(=O)oc2cc(C)cc(OCC(=O)N[C@@H](CSCc3ccccc3)C(=O)O)c12	1	37*	-2	nt	-3	+	162*
O=C(N[C@@H]1C=C[C@@H](CC(=O)N2CCOCC2)O[C@H]1CO)c1cccc(F)c1	-1	nt	nt	nt	nt	nt	nt
O=c1cc(CN2CCN(C/C=C/c3ccccc3)CC2)c2cc(O)c(-c3ccccc3)cc2o1	2	0	0	7	-5	nt	nt
OC1CCC(Nc2ccn3nc(-c4cccc(Cl)c4)cc3n2)CC1 (stereo not given)	3	34*	6	nt	-4	61*	42*
CCCc1nc2oc3c(NCC4CCCO4)ncnc3c2c2c1COC(C)(C)C2 (stereo not given)	2	12	-13	12	-3	nt	nt
Cc1ccccc1S(=O)(=O)NCC[C@H]1CC[C@H](NC(=O)C2CCCCC2)[C@H](CO)O1	4	nt	nt	nt	nt	nt	nt
O=C(CSc1nccc(=O)[nH]1)N1N=C2/C(=C/c3ccco3)CCCC2C1c1ccco1 (stereo not given)	-1	1	12	14	-1	nt	nt

Assay outcomes as filed in PubChem.
